# TDP1 cell CPT: DT40-hTDP1 cell growth loss with CPT | chicken DT40 Tdp1-/-;hTDP1 cells + 20 nM CPT, ATP luminescence, 48 h | AID 686979 | 420,000 compounds, 12% hits | Potency, µM (doses to about 46.2 µM), hits mostly inhibitors; further: nearly all actives have a fitted effect of over 55% in size
#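 Cell growth measured by CellTiter-Glo luminescence after a minimum 48 h, 37 C compound exposure with 20 nM CPT in Tdp1-knockout DT40 cells stably expressing hTDP1, seeded 400/well; qHTS titration format.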
# IL1B secr inh: blocks inflammasome-driven IL-1 beta release; 360,000 compounds, 4.7% hits; AID 743279; THP-1 LPS/ATP IL-1B secretion, AlphaLISA, 16 h; stronger effect = lower value; activity change, % at 57.5 µM; in the data active means activity change below about -50%; inconclusive means mostly about -30% to -49%
#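 Secreted IL-1B measured by AlphaLISA bead assay after 16 h compound exposure of THP-1 cells; compounds (final up to 57.5 uM) added 1 h before LPS (250 ng/mL) and ATP (1.25 mM) stimulation; lower signal means less secretion.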
# TGFb SMAD3 inh: TGF-b pathway inhibition; 410,000 compounds, 1.2% hits; AID 588855; Potency, µM (series often up to 46.1 µM), most hits filed as inhibitors; HepG2 CAGA-GFP TGF-b/SMAD3 reporter, GFP fluorescence, 18 h; TGF-beta stimulated, 500 pg/mL final; further: nearly all actives have a fitted effect of over 65% in size
#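 Inhibition was scored as loss of TGF-beta-induced (500 pg/mL final, 18 hours, 37 degrees C) GFP in HEPG2 cells carrying a CAGA-GFP reporter, in DMEM with 1% FBS. Well GFP was summed per cell; Activity was normalised to unstimulated and stimulated DMSO wells, then concentration-response fitting.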
# DT40 TDP1 no CPT: qHTS for Inhibitors of human tyrosyl-DNA phosphodiesterase 1 (TDP1): qHTS in cells in absence of CPT. DT40 Tdp1-/- hTDP1 cells, no CPT, ATP luminescence, 48 h. Potency, µM (highest dose often 46.2 µM), hits mostly inhibitors. 420,000 compounds, 15% hits. AID 686978, 2013; further: nearly all actives have a fitted effect of over 55% in size
#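 Chicken DT40 Tdp1-/- cells stably complemented with human TDP1 were seeded at 400 cells/well with DMSO in place of 20 nM camptothecin. After compound pinning, cells grew at least 48 hr at 37 °C; viability read by CellTiter-Glo luminescence.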
# HepG2 viability: kills HepG2 cells in TGF-b inhibitor counter-screen. Potency, µM (series often up to 46.1 µM), actives largely listed as cytotoxic. HepG2 CAGA-GFP viability, ATP luminescence, 18 h. 410,000 compounds, 0.76% hits
#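 HepG2 CAGA-GFP cells (1000/well, DMEM with 1% FBS) received compound, then TGF-beta at 500 pg/mL final, and were incubated 18 hours at 37 degrees C. Viability was read by CellTiter-Glo luminescence. Media-only wells were set as complete cell-killing and DMSO as no toxicity.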
# TDP1 block: blocks human tyrosyl-DNA phosphodiesterase 1; AID 485290; Potency, µM (titrated, usually from 130 µM), actives largely listed as inhibitors; recombinant TDP1, AlphaScreen DNA substrate cleavage; 350,000 compounds, 0.28% hits; Q9NUW8; further: nearly all actives have a fitted effect of over 40% in size
# Target sequence (Q9NUW8 whole entry, looked up): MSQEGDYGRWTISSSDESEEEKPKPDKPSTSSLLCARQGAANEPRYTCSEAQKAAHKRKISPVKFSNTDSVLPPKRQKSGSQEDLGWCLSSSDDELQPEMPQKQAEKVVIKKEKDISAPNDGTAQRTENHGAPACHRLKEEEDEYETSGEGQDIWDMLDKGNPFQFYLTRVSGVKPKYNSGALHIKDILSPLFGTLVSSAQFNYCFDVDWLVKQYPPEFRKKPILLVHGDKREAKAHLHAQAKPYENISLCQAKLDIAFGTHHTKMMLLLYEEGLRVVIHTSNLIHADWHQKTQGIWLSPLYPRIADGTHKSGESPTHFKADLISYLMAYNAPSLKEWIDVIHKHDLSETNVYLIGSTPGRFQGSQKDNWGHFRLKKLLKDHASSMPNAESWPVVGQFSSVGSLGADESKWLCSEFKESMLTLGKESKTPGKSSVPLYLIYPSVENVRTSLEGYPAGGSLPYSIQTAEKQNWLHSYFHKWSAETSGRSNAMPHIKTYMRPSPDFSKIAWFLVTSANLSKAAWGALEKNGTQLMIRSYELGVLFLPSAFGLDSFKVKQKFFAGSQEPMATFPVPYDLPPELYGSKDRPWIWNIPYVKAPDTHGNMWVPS
#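 AlphaScreen read-out: signal falls as enzyme removes the 3' tyrosine-FITC from a 5'-biotinylated DNA oligo (15 nM, 5 min, RT). Enzyme was E. coli-made recombinant Tdp1 at 1 nM, exposed to compound for 15 min beforehand; beads 10 ug/ml, 10 min.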
# A number is an active result; - = inactive; ? = inconclusive; . = not tested or not shown; [ ] = dose if it differs, or a comment. Compounds with a hit are over-represented: about 19% of the library has one in this group of screens. Unless noted, the call rests on the fitted dose curve; in most records, active means well fitted curve in the direction sought with a large enough effect; inconclusive means small, poorly fitted or top-dose-only effect, or another doubt; inactive means no such curve, though single readings can be large; an effect the other way counts as inactive or inconclusive.
SMILES,TDP1 cell CPT,IL1B secr inh,TGFb SMAD3 inh,DT40 TDP1 no CPT,HepG2 viability,TDP1 block
CC1CCCCC1NC(=O)/C(C#N)=C/c1ccc(F)c(F)c1 (centres undefined),-,-,-,-,-,-
Cc1ccc(S(=O)(=O)N[C@H]2COC(=O)[C@H](C)COC(=O)[C@H](C)NC(=O)C/C=C\[C@H]2C)cc1,.,.,.,.,.,-[21 µM]
CC(=O)OC1CC2C(C)(C)C(=O)[C@@H]3OC3[C@@]2(C)C2CC[C@]3(C)C(=CC(=O)OC3c3ccoc3)[C@]12C (some centres undefined),-,.,.,-,.,-
COc1cc(OC)cc(-c2nnc(SCC(=O)N3CCC(C)CC3)o2)c1,?,.,-,?,-,-
C=C(C)C1CCC2(C(=O)O)CCC3(C)C(CCC4C5(C)C(C=O)C(O)C(C)(C)C5CCC43C)C12 (centres undefined),?,-,13µM,?,-,.
Nc1ccc(CC(N)c2csc(Nc3nncc4ccccc34)n2)cc1 (centres undefined),?,?,?,?,-,.
O=C(Nc1ccc(Cl)cc1Cl)c1cnn2c1NC(=C1CC1)C=C2C(F)F,-,.,-,-,-,.
Cc1sc2ncnc(NCC(O)c3ccc([N+](=O)[O-])cc3)c2c1C (centres undefined),7.3µM,-55,-,2.9µM,-,-
COc1ccc(Br)cc1/C=C/c1ccc2cccc(O)c2n1,?,-,-,20.6µM,-,.
Cc1cccc(C(=O)NCc2nc(-c3ccccc3NC(=O)C3CCCO3)oc2C)c1 (centres undefined),-[9.04 µM],.,.,-,.,.
O=C1CCC(C(=O)N2CCCCCC2)CN1Cc1cccc(C(F)(F)F)c1 (centres undefined),-,-,-,-,-,-
OC(c1ccccc1)(c1ccc(F)cc1)C(c1ccccc1)N1CCOCC1 (centres undefined),16µM,-,?,18µM,-,-
CC1=NN(c2ccccc2)C(=O)/C1=C\c1cn(CCC#N)nc1-c1ccc(Cl)cc1,?,-85,?,?,-,-
O=C(NCCc1c[nH]c2ccccc12)N[C@@H](Cc1ccccc1)C(=O)O,-,-,-,-,-,.
COc1ccc(CNCC(O)(c2ccc(F)cc2)c2ccc(F)cc2)cc1OC,?,?,?,16µM,-,.
COc1ccc2oc(-c3ccc(C)c(NC(=O)c4cccnc4)c3)nc2c1,-,.,-,-,-,-
O=C(c1ccc(S(=O)(=O)Nc2ccc(F)cc2)cc1)N1CCN(C(=O)c2ccco2)CC1,13µM,-,-,12µM,-,-
CC1=Nc2cc(C(=O)NCCc3ccccc3)ccc2Sc2c(C)ccc(C)c21,.,.,6.31µM,.,-,-
Cn1ccnc1Sc1cc(NCCCO)c([N+](=O)[O-])c2nonc12,3.3µM,-101,?,5.2µM,-,-
COc1ccc(Nc2nc(-c3cccs3)nc3ccccc23)c(OC)c1,16µM,-,-,13µM,-,-
COc1ccc(Nc2cc(C)nc3ccccc23)cc1,?,?,-,18µM,-,-
CCCc1cc(C(=O)Nc2c(C)nn(Cc3ccc(C)cc3)c2C)no1,?,.,-,?,-,-
S=C([S-])NCCNC(=S)[S-].[Zn+2],.,.,.,.,.,14µM
Cc1cc(C)c(C(N)=O)c(SCC(=O)c2cc(C)n(-c3cc(C)on3)c2C)n1,1.2µM,-,-,0.52µM,-,-
CC12CC3(C)CC(C)(C1)CC(C(=O)NCC(=O)O)(C2)C3,-,-,-,-,-,-
SMILES,TDP1 cell CPT,IL1B secr inh,TGFb SMAD3 inh,DT40 TDP1 no CPT,HepG2 viability,TDP1 block
CCCCOc1ccc(CNC(=O)CCCN2C(=O)CSc3c2c(C)nn3-c2ccccc2)cc1,18µM,.,?,13µM,-,-
CC1(Cc2cccc(F)c2)C(=O)Nc2ccc(OC(F)(F)F)cc21 (centres undefined),?,-,?,?,-,.
COc1cc([N+](=O)[O-])cc(/C=N/NC(=O)c2cc(-c3ccccc3)nc3ccccc23)c1O,21µM,-,?,23µM,-,-
Cc1cc(Nc2cccc(Br)c2)c2ccccc2n1,5.8µM,-91,?,10µM,-,.
C[C@@H]1CN([C@@H](C)CO)C(=O)c2cc(NS(=O)(=O)c3ccc(F)cc3)ccc2O[C@@H](C)CCCCO[C@H]1CN(C)C(=O)NC1CCCCC1,23µM,-,-,?,-,.
CC(NC(=O)CSc1n[nH]c(-c2ccccc2Cl)n1)c1nc2ccccc2n1C (centres undefined),-,.,-,-,-,-
Cc1ccccc1NC(=O)C1CC(Cl)=CCC1C(=O)O (centres undefined),?,-,-,13µM,-,-
Cc1ccc(CNC(=O)COC(=O)c2cc(=O)[nH]c3ccccc23)cc1,-,-,-,-,-,-
CCCCCn1c(=O)[nH]c2cc(C(=O)N3CCN(c4cc(Cl)ccc4C)CC3)ccc2c1=O,?,.,-,?,-,-

# Compound activity (PubChem)
